Measurements published in PubChem BioAssay (NCI).
About 83,000 compounds went through this panel and 20% of them were active in at least one assay; those are over-represented in the sample as a whole.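 48-hour exposure, single concentration, 96-well plates; percent growth endpoint where 0 means no net growth. Active: below 10.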 Activity calls are given as the source filed them.

The molecules below were run on NCI-H522 lung (assay: NCI-60 one-dose screen, 48 h (100 = growth as untreated, 0 = no growth, -100 = all killed)). Settings: 1 µM.
Procedure: Growth inhibition of the NCI-H522 human Non-Small Cell Lung tumor cell line is measured as a screen for anti-cancer activity. Cells are grown in 96 well plates and exposed to the test compound for 48 hours. Compounds are tested at a single concentration, which is 10^-5 M for most compounds. The reported endpoint is percent growth (GI% or GIPRCNT), where numbers from 0 - 100% represent growth inhibition, and numbers from -100% - 0 represent cell death. For example, a value of 40 represents 60% growth inhibition. A value of 0 means no net growth occurred over the course of the experiment. A value of -40 indicates 40% of cells at the beginning of the experiment died by the end of the experiment. A value of -100 means all cells are dead at the end of the experiment.
NCI-60 Human Tumor Cell Lines Screen was performed using the standard one-dose NCI protocol, which is described in more detail at https://dtp.cancer.gov/discovery_development/nci-60/default.htm.
Compounds with GIPRCNT values below 10 were considered active. Activity score was based on GIPRCNT using the following formula: […]
Score is 0 for GIPRCNT values of 100 or above, 50 for GIPRCNT values of 0, and 100 for GIPRCNT values of -100.

Row | Structure (SMILES) | growth
1 | CC/C(=C(\c1ccc(O)cc1)c1ccc(OCCNC)cc1)c1ccccc1 | 87.9% (inactive)

Same assay, conditions: 10 µM

Row | Structure (SMILES) | growth
2 | CC/C(=C(\c1ccc(O)cc1)c1ccc(OCCNC)cc1)c1ccccc1 | 93% (inactive)

Same assay, conditions: 10 µM unless noted

Row | Structure (SMILES) | growth
3 | Cc1ccc2nc(SCc3ccccc3F)n(-c3ccccc3)c(=O)c2c1 | 87.8% (inactive)
4 | COc1ccc(C(=O)C[n+]2cccc3c4ccccc4ccc32)cc1 | 28.8% (inactive)
5 | COc1cc(C2C(C(=O)OCc3ccccc3)=C(C)Nc3nc4ccccc4n32)cc(OC)c1OC (stereo not given) | -7% (active)
6 | COc1ccc(/C=C/C(=O)c2ccc(OC)c(S(N)(=O)=O)c2)c(C(F)(F)F)c1 | 9.43% (active)
7 | CC1=C(C)C(=O)C(NCCN2CCOCC2)=C(Br)C1=O | -18.4% (active)
8 | COc1ccc2[nH]c(O)c(N=NC(=O)c3ccc4nc(-c5ccc(Cl)cc5)[nH]c4c3)c2c1 | 35.3% (inactive)
9 | O=C(CSc1nc2sc3c(c2c(=O)n1-c1ccc(Cl)cc1)CCCC3)N/N=C/C=C/c1ccccc1 | 2.3% (active)
10 | O=C(N/N=C/c1occc1Br)c1[nH]c2ccc(Br)cc2c1-c1ccccc1 | -86.9% (active)
11 | O=S(=O)(c1nc(-c2ccc(Br)cc2)oc1-c1ccc(Cl)cc1)N1CCCC(O)C1 (stereo not given) | 49.2% (inactive)
12 | CS(=O)(=O)Nc1cc(-c2ccc3ncnc(Nc4ccc(OCc5cccnc5)c(Cl)c4)c3c2)cnc1Cl | -4.01% (active)
13 | O=C1CC(c2ccc(I)cc2)OC2C=Cc3ccccc3C12 (stereo not given) | 86.9% (inactive)
14 | Nc1cc(-c2c[nH]c3ccc(Br)cc23)nc2cc(-c3c[nH]c4ccccc34)nn12 | -77% (active)
15 | COc1ccc2c(c1)C(=O)N(C)C2C1c2c(cc3c(c2OC)OCO3)CCN1C (stereo not given) | 36% (inactive)
16 | Cc1ccc(C(C)C)cc1Oc1cccc(-c2c(-c3ccc(C(F)(F)F)cc3)ncn2C2CCNCC2)n1 | -91.2% (active)
17 | CCOc1ccccc1NC(=O)N/C(N)=N/c1nc2ccccc2s1 | -39.8% (active)
18 | COc1ccc(-c2cc(-c3cc(C(C)C)c(O)cc3C)nn2-c2ccc(S(N)(=O)=O)cc2)cc1 | 6.99% (active)
19 | COc1cc(-c2ccc3ncnc(N4CCc5ccc(Cl)cc54)c3c2)cnc1Cl | 38.6% (inactive)
20 | CC(C)(C)C(=O)c1c2c(c3ccc4c5ccccc5ccc4n13)C(=O)c1ccccc1C2=O | 91.5% (inactive)
21 | COc1ccc(C2=NN(C(=O)[C@H]3[C@@H](c4ccco4)c4sc(=O)[nH]c4S[C@@H]3C)C(c3ccc4ccccc4c3)C2)cc1 (stereo not given in full) | 4.06% (active)

Row | Structure (SMILES) | growth
22 | Cc1cc(C)c2[nH]c(=O)c(C(c3nnnn3Cc3ccc4c(c3)OCO4)N3CCN(C)CC3)cc2c1 (stereo not given) | 120% (inactive)
23 | N#Cc1c(NC(=O)N2CCOCC2)n(-c2ccc(OC(F)(F)F)cc2)c2cc(F)ccc12 | 78.8% (inactive)
24 | Cc1ccc(C(=O)Nc2cc(-n3ccnc3)cc(C(F)(F)F)c2)cc1-n1cc(-c2cnc3cccnn23)nn1 | 102% (inactive)
25 | COc1ccc(N=Nc2c(N)nn3c(N)c(C#N)c(-c4ccc(C)cc4)nc23)cc1 | 48.9% (inactive)
26 | COc1cc(CNC(=O)C[C@H](C)CCC=C(C)C)ccc1OCc1cn(-c2ccc(Cl)c(Cl)c2)nn1 | 61.5% (inactive)
27 | Nc1cc(-c2c[nH]c3ccc(Cl)cc23)nc2cc(-c3c[nH]c4ccccc34)nn12 | -75% (active)
28 | CCOC(=O)/C(F)=C/C1CC1CCc1ccc(OCC)cc1 (stereo not given) | 97.5% (inactive)
29 | O=C(NNC(=O)c1ccc(OCc2nc3ccc(Cl)cc3[nH]2)cc1)Nc1ccc(Cl)c(C(F)(F)F)c1 | 49% (inactive)
30 | O=C(CSc1nnc(-c2ccc(-c3nc4ccccc4[nH]3)cc2)o1)Nc1ccc(Cl)cc1 | 0.5% (active)
31 | COc1ccc2oc(=O)c(-c3csc(N/N=C(\C)c4cc(OC)c(OC)c(OC)c4)n3)cc2c1 | 85.8% (inactive)
32 | CC1=C(C(=O)OC(C)C)C(c2ccc(O)cc2)NC(=O)N1 (stereo not given) | 81.3% (inactive)
33 | CCCSc1nnc(-c2c(C)nc3sccn23)o1 | 98.7% (inactive)
34 | C/C(=N\Nc1ccc(S(N)(=O)=O)cc1)c1cnn(-c2cc(=O)[nH]c3ccc(Br)cc23)c1C | 5.07% (active)
35 | CC1=C(C(=O)Nc2ccccc2)C(c2ccc3ccccc3c2)n2c(nc3ccccc32)N1 (stereo not given) | 63% (inactive)
36 | O=C(Nc1ccc(Br)cc1)Nc1ccc(-c2ccc3c(c2)NC(=O)/C3=C\c2ccc[nH]2)cc1 | 24.1% (inactive)
37 | COc1ccc(-c2cc(C)nc3[nH]c(=O)sc23)cc1 | 61.8% (inactive)
38 | CCOC(=O)c1ccc(NC(=S)NC(=O)c2cccc(NC(=O)c3ccc(C)cc3)c2)cc1 | 50.6% (inactive)
39 | S=C(Nc1ccccc1)Nc1ccc(OCc2nc3ccc(Cl)cc3[nH]2)cc1 | 61.1% (inactive)
40 | CCOc1ccccc1[C@H]1C(C(=O)c2ccc(Cl)cc2)C2(N[C@@H]1c1ccccc1)C(=O)Nc1ccc(Br)cc12 (stereo not given in full) | -4.42% (active)
